This note sets out measurements from PubChem BioAssay (Tox21).

A short description of assay [1]: qHTS assay to identify small molecule agonists of the peroxisome proliferator-activated receptor delta (PPARd) signaling pathway - cell viability counter screen (AID 743211; active means well fitted curve in the direction sought with a large enough effect in the repeat runs; an effect the other way counts as inactive or inconclusive; further: nearly all actives have a fitted effect of over 55% in size; further: potency means the concentration at half of the fitted maximal effect). The method in brief:
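Viability of GeneBLAzer PPARd UAS-bla HEK293H cells was assessed after 17 h compound incubation at 37C, using CellTiter-Glo reagent added after the reporter read and luminescence recorded 30 min later.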

For assay [2], the target named is Peroxisome proliferator-activated receptor delta (Homo sapiens) (UniProt Q03181). In words: qHTS assay to identify small molecule agonists of the peroxisome proliferator-activated receptor delta (PPARd) signaling pathway (AID 743212). Summed up: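 Beta-lactamase reporter readout: a ratiometric FRET signal from the LiveBLAzer substrate after 2 h at room temperature. Compound exposure at 37 °C in PPARδ-bla HEK293H cells driven by an upstream activator sequence.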
Sequence of Peroxisome proliferator-activated receptor delta (Homo sapiens) (Q03181 whole entry, looked up): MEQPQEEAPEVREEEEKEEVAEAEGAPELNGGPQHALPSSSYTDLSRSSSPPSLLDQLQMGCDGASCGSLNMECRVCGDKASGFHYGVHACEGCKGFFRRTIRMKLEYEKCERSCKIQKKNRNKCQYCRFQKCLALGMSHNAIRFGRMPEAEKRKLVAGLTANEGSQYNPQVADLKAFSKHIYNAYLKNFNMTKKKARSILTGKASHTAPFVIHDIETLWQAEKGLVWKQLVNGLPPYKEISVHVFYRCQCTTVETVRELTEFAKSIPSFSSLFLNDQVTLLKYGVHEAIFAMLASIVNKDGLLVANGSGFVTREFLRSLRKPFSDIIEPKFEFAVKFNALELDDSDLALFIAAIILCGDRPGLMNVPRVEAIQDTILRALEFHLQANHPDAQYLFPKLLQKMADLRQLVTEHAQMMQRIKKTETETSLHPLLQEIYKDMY
A general note: Quantitative high-throughput screening tests each substance at several concentrations.

A short description of assay [3]: qHTS assay to identify small molecule antagonists of the peroxisome proliferator-activated receptor delta (PPARd) signaling pathway - cell viability counter screen (AID 743213; active means well fitted curve in the direction sought with a large enough effect in the repeat runs; an effect the other way counts as inactive or inconclusive; further: nearly all actives have a fitted effect of over 50% in size; further: potency means the concentration at half of the fitted maximal effect). The method in brief: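 PPARd-bla HEK293H cells (3000/well) got compound plus 300 nM L165041 agonist for 17 h at 37 C. Viability in the same wells came from CellTiter-Glo luminescence after 30 min at room temperature.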

Assay [4] has as its target Peroxisome proliferator-activated receptor delta (Homo sapiens) (UniProt Q03181). The experiment in a line: qHTS assay to identify small molecule antagonists of the peroxisome proliferator-activated receptor delta (PPARd) signaling pathway (AID 743215; active means well fitted inhibition curve with a large enough effect in the signal ratio in the repeat runs, not every such curve was filed as active; the % refers to the signal ratio;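 further: cells stimulated with agonist L165041 at 300 nM final during compound exposure; series mostly up to about 62 µM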). Summed up:
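HEK293H GeneBLAzer PPARd UAS-bla reporter cells; cpd + L165041 300 nM final, 17 h 37 C; LiveBLAzer B/G FRET substrate 2 h RT; fluorescence intensity read-out. Antagonist mode.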

Assay [5] deals with Bile acid receptor (Homo sapiens) (UniProt Q96RI1). In words: qHTS assay to identify small molecule antagonists of the farnesoid-X-receptor (FXR) signaling pathway (AID 743217; active means well fitted inhibition curve with a large enough effect in the signal ratio in the repeat runs, not every such curve was filed as active; the % refers to the signal ratio; further: potency means the concentration at half of the fitted maximal effect). Summed up:
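Read-out: beta-lactamase FRET fluorescence (LiveBLAzer B/G substrate, 2 h, room temperature) in GeneBLAzer FXR-UAS-bla HEK 293T cells. Compounds were co-dosed with 50 uM chenodeoxycholic acid (final) and incubated 16 h at 37 °C.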

A short description of assay [6]: qHTS assay to identify small molecule agonists of the farnesoid-X-receptor (FXR) signaling pathway - cell viability counter screen (AID 743218; active means well fitted curve in the direction sought with a large enough effect in the repeat runs; an effect the other way counts as inactive or inconclusive; further: nearly all actives have a fitted effect of over 45% in size; further: potency means the concentration at half of the fitted maximal effect). The method in brief: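 Luminescence from CellTiter-Glo, read after 30 min at RT, reports viability of GeneBLAzer FXR-UAS-bla HEK 293T cells treated 16 h with compounds in the wells used for the beta-lactamase reporter.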

Assay [7] is described as follows: qHTS assay to identify small molecule antagonists of the farnesoid-X-receptor (FXR) signaling pathway - cell viability counter screen (AID 743221; active means well fitted cell-killing curve with a large enough effect in the repeat runs, not every such curve was filed as active; further: nearly all actives have a fitted effect of over 50% in size). The method in brief: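 Quantitative HTS of the Tox21 10K library run in parallel with the beta-lactamase reporter read. HEK 293T cells carrying a UAS-driven bla reporter got compound and 50 uM CDCA (final) for 16 h; ATP-based luminescence followed.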

Assay [8] deals with Vitamin D3 receptor (Homo sapiens) (UniProt P11473). In words: qHTS assay to identify small molecule agonists of the vitamin D receptor (VDR) signaling pathway (AID 743222). The method in brief: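 Beta-lactamase reporter readout (LiveBLAzer B/G FRET, 2 h RT) in VDR-bla cells after 16 h compound treatment at 37C, 5% CO2; cells pre-incubated 4 h before pin transfer of DMSO solutions.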
Sequence of Vitamin D3 receptor (Homo sapiens) (P11473 whole entry, looked up): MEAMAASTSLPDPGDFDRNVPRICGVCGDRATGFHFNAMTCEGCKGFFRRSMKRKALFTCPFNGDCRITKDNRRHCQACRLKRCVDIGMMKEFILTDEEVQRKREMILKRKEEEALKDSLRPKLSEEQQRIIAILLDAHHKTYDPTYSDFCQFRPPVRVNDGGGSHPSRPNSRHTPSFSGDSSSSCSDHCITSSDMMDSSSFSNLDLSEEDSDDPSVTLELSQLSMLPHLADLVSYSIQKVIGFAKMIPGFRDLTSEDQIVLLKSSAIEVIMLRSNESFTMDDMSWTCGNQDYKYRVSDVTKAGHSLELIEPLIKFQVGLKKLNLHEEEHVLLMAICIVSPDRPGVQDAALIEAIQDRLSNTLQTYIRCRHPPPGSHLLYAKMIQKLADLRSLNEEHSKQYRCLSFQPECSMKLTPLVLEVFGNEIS

Assay [9] shares this target. The experiment in a line: qHTS assay to identify small molecule antagonists of the vitamin D receptor (VDR) signaling pathway (AID 743223; active means well fitted inhibition curve with a large enough effect in the signal ratio in the repeat runs, not every such curve was filed as active; the % refers to the signal ratio). The method in brief: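 Fluorescence from LiveBLAzer B/G FRET substrate, read after 2 h at room temperature, reflects beta-lactamase reporter activity in VDR-bla cells treated 16 h at 37C with compounds and agonist 1alpha,25-dihydroxyvitamin D3 (3 nM final).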

Assay [10] is described as follows: qHTS assay to identify small molecule agonists of the vitamin D receptor (VDR) signaling pathway - cell viability counter screen (AID 743224; active means well fitted curve in the direction sought with a large enough effect in the repeat runs; an effect the other way counts as inactive or inconclusive; further: series mostly up to about 63 µM; nearly all actives have a fitted effect of over 50% in size). The method in brief:
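Cytotoxicity counter screen: VDR-bla cells, 16 h compound exposure at 37C, 5% CO2; CellTiter-Glo luminescence, 30 min RT, same wells as bla read.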

The nature of assay [11]: qHTS assay to identify small molecule antagonists of the vitamin D receptor (VDR) signaling pathway - cell viability counter screen (AID 743225; active means well fitted curve in the direction sought with a large enough effect in the repeat runs; an effect the other way counts as inactive or inconclusive; further: nearly all actives have a fitted effect of over 50% in size). Summed up: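 Cells (VDR-UAS-bla HEK 293T) are plated, rested 4 h at 37C, dosed with compound and 3 nM final 1-alpha,25-dihydroxy vitamin D3, and incubated 16 h. Viability is taken from CellTiter-Glo luminescence in the reporter wells.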

A short description of assay [12]: qHTS assay to identify small molecule agonists of the NFkB signaling pathway - cell viability counter screen (AID 1159515). Further: series mostly up to about 61 µM; nearly all actives have a fitted effect of over 55% in size. The method in brief: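 ME-180 NFkB-bla cells, 2,000/well; overnight attach; compound 5 hr, 37 C/5% CO2; LiveBLAzer substrate 1.5 hr RT; then CellTiter-Glo in same wells, 30 min RT, luminescence read.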
Assay [13] in a line: qHTS assay to identify small molecule agonists of the endoplasmic reticulum stress response signaling pathway (AID 1159516; active means well fitted activation curve with a large enough effect in the signal ratio in the repeat runs, not every such curve was filed as active; the % refers to the signal ratio). The method in brief: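 HeLa ESRE-bla reporter line; cpd 5 h, 37 C/5% CO2; LiveBLAzer B/G FRET substrate 2 h RT; ex 405, em 460/530 nm.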
The nature of assay [14]: qHTS assay to identify small molecule agonists of the endoplasmic reticulum stress response signaling pathway - cell viability counter screen (AID 1159517). The method in brief:
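ESRE-bla HeLa cells (1,500/well) were plated overnight at 37 C and exposed to compounds for 5 hr. After the 2 hr beta-lactamase substrate read, CellTiter-Glo went into the same wells, and luminescence was read after 30 min at room temperature.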

The nature of assay [15]: qHTS assay to identify small molecule agonists of the AP-1 signaling pathway (AID 1159526).
The target in assay [16] is Nuclear receptor ROR-gamma (Homo sapiens) (UniProt P51449). In words: qHTS assay to identify small molecule antagonists of the retinoid-related orphan receptor gamma (ROR-gamma) signaling pathway (AID 1159521; active means well fitted curve in the direction sought with a large enough effect in the repeat runs; an effect the other way counts as inactive or inconclusive; further: nearly all actives have a fitted effect of over 50% in size; further: potency means the concentration at half of the fitted maximal effect). The method in brief: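 RORγ antagonism is scored from reduced reporter luminescence in Tet-on CHO cells. Induction used 1 uM final doxycycline hyclate for 16 h at 37 C, following a 2 h compound exposure.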

A short description of assay [17]: qHTS assay to identify small molecule agonists of the AP-1 signaling pathway - cell viability counter screen (AID 1159525). Further: nearly all actives have a fitted effect of over 55% in size. Summed up:
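Intracellular ATP by Cell Titer Glo luminescence (30 min, RT) in the same ME-180 AP-1-bla wells after the 5 h compound exposure at 37 °C. Normalised to tetra n-octyl ammonium bromide and DMSO controls.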

The target in assay [18] is Retinoic acid receptor RXR-alpha (Homo sapiens) (UniProt P19793). The experiment in a line: qHTS assay to identify small molecule agonists of the RXR signaling pathway (AID 1159527). Further: nearly all actives have a fitted effect of over 35% in size. Summed up: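 qHTS of the Tox21 10K library in GeneBLAzer RXR-alpha HEK 293T cells carrying a beta-lactamase reporter […]; 16 hr treatment, 9-cis retinoic acid as agonist control, FRET read-out.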
Sequence of Retinoic acid receptor RXR-alpha (Homo sapiens) (P19793 whole entry, looked up): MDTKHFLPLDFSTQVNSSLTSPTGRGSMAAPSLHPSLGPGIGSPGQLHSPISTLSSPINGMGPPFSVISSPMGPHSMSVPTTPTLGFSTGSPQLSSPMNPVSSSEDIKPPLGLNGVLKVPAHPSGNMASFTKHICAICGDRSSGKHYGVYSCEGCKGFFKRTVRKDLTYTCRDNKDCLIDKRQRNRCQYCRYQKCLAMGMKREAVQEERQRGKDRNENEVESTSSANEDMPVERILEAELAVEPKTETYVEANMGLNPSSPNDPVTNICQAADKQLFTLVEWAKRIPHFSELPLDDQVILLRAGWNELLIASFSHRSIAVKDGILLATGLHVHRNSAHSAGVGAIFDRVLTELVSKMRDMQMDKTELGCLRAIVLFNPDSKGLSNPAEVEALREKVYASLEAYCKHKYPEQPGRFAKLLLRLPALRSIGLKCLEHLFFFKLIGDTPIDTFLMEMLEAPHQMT

The target in assay [19] is Bile acid receptor (Homo sapiens) (UniProt Q96RI1). The experiment in a line: qHTS assay to identify small molecule agonists of the farnesoid-X-receptor (FXR) signaling pathway (AID 743220; active means well fitted activation curve with a large enough effect in the signal ratio in the repeat runs, not every such curve was filed as active; the % refers to the signal ratio). The method in brief:
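FXR-UAS-bla HEK 293T cells carrying a UAS-driven beta-lactamase reporter were plated for 5 h at 37C/5% CO2, then exposed to DMSO-dissolved Tox21 10K compounds for 16 h at 37C. A LiveBLAzer B/G FRET substrate was loaded for 2 h at room temperature before fluorescence reading.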

SMILES strings stand for the structures. Inconclusive results are not listed. Values without a mark were called inactive. Active and inactive are the calls of the source. Unless noted, the call rests on the fitted dose curve.

Sequence of Bile acid receptor (Homo sapiens) (Q96RI1 whole entry, looked up): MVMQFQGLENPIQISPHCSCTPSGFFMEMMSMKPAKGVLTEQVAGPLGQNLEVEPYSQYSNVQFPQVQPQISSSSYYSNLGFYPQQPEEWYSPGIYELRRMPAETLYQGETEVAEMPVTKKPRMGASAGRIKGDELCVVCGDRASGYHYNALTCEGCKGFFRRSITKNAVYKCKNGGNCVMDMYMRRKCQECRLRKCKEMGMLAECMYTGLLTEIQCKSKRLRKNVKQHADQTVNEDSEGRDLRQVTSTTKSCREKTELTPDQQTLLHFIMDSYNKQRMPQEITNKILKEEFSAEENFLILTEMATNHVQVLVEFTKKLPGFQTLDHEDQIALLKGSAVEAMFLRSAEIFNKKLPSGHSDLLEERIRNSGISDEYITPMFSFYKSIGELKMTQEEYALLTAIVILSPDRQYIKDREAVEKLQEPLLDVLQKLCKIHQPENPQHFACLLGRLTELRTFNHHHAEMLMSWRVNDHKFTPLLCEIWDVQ

In the case of `C/C=C/C=C/COC(=O)C(C)C`, the Potency entry in [1], in [2], in assay [3], in assay [4], in assay [5] and in assay [6] was “inactive” in each case. The Potency result in assay [7], in [8], in assay [9], in assay [10], in assay [11] and in assay [12] was “inactive” each time. Further, the Potency entry in assay [13], in [14] and in [15] was “inactive” each time.
Turning to `CN1CCCCC1CCN1c2ccccc2Sc2ccc(S(C)=O)cc21` (stereo not drawn), the Potency entry in [2], in assay [4], in assay [6], in assay [7], in assay [10] and in [11] was “inactive” throughout. Further, the Potency entry in [12], in assay [13], in [14], in assay [17] and in assay [18] was “inactive” throughout. Further, the Potency in assay [16] is 29.8 µM (active).
In the case of `Cc1cc(C(C#N)c2ccc(Cl)cc2)c(Cl)cc1NC(=O)c1cc(I)cc(I)c1O` (stereo not drawn), the Potency in [1] and in assay [16] was 29.8 µM (active) throughout. The Potency result in assay [10], in assay [11], in assay [12], in assay [13], in assay [14] and in assay [17] was “inactive” throughout.
Turning to `COc1ccc(-c2coc3cc(O)ccc3c2=O)cc1`, the Potency entry in assay [1], in [2], in assay [6], in assay [7], in assay [8] and in assay [11] was “inactive” in each case. The Potency entry in assay [12], in [13], in assay [14], in [17] and in assay [15] was “inactive” throughout.
As for `c1ccc(SSc2ccccc2)cc1`, the Potency result in [1], in assay [3], in assay [4], in [7], in assay [8] and in assay [10] was “inactive” in each case. Further, the Potency result in [11], in assay [12], in [13], in [14] and in [17] was “inactive” each time.
Regarding `Cc1ccc(O)c(O)c1`, the Potency result in assay [4], in assay [6], in assay [19], in assay [7], in assay [9] and in assay [11] was “inactive” throughout. Also, the Potency entry in assay [12], in [13], in [14], in [17], in assay [15] and in assay [18] was “inactive” each time.
With `CCCCN(CCCC)CC(O)c1cc(Cl)cc2c1-c1ccc(Cl)cc1/C2=C/c1ccc(Cl)cc1` (stereo not drawn), the Potency in assay [3], in assay [6] and in assay [16] was 29.8 µM (active) in each case. The Potency entry in [9], in [12], in assay [13], in assay [14] and in assay [17] was “inactive” each time.
For `COC(=O)C1=C(C)NC(C)=C(C(=O)OCCN2CCN(C(c3ccccc3)c3ccccc3)CC2)C1c1cccc([N+](=O)[O-])c1` (stereo not drawn), the Potency in [5] was 11.9 µM (active). Moreover, the Potency result in assay [10], in assay [11], in assay [12], in assay [13], in [14] and in [17] was “inactive” in each case.
As to `Oc1cc(Cl)cc(Cl)c1Cl`, the Potency entry in assay [1], in [2], in [6], in [7], in [8] and in assay [9] was “inactive” throughout. Moreover, the Potency result in [11], in assay [12], in [13], in assay [14], in assay [17] and in assay [18] was “inactive” each time.
As for `O=c1[nH]c2ccccc2n1CCCN1CCN(C(c2ccccc2)c2ccccc2)CC1`, the Potency was 29.8 µM (active) in assay [1] and 26.6 µM (active) in assay [6]. Also, the Potency result in assay [3], in [4], in assay [7], in [9], in [11] and in assay [12] was “inactive” each time. For the same compound, the Potency entry in assay [13], in assay [14] and in assay [15] was “inactive” each time.
On to `OC12N=C(c3ccccc3)SC1Cc1cc(Cl)ccc12` (stereo not drawn), for which the Potency entry in assay [2], in assay [3], in assay [4], in assay [5], in assay [6] and in assay [19] was “inactive” throughout. Also, the Potency result in [7], in assay [8], in [9], in assay [10], in assay [11] and in assay [12] was “inactive” throughout. The Potency result in assay [13], in [14], in assay [16] and in assay [17] was “inactive” in each case.
